In the supplement of paper PMC6992640:
± gives the standard deviation of the averaged measurements.

What follows are compounds tested on WHIM2 (cells of a triple-negative basal-like breast cancer xenograft) (assay: cell viability (% of vehicle); higher = less cytotoxic). Conditions: 10 µM; 72 h.
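Also: PDX cells carrying CMV promoter-driven luciferase, viability read as total photon flux per second by IVIS imaging following D-luciferin, vehicle control 0.1% DMSO.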

| Compound | cell viability |
| --- | --- |
| Cc1nnc(C(=O)NC(C)(C)c2nc(C(=O)NCc3ccc(F)cc3)c(O)c(=O)n2C)o1 [Raltegravir (MK-0518)] | 116 ± 15 |
| Cc1c(F)cc(C(=O)NC2CC2)cc1-c1ccc(C(=O)NCC(C)(C)C)cn1 [Losmapimod] | 76.5 ± 16 |
| CCCC(C(=O)OCCN(CC)CC)(c1ccccc1)c1ccccc1.Cl [SKF 525A (hydrochloride)] | 99.1 ± 11 |

These compounds were tested on WHIM30 (cells of a triple-negative basal-like breast cancer xenograft) in the same assay as above. Conditions: 10 µM; 72 h.

| Compound | cell viability |
| --- | --- |
| O=C1NC(=O)[C@@H](c2c[nH]c3ccccc23)[C@H]1c1cn2c3c(cccc13)CCC2 [Tivantinib (ARQ 197)] | 147 ± 26 |
| CCC1(O)CC2CN(CCc3c([nH]c4ccccc34)C(C(=O)OC)(c3cc4c(cc3OC)N(C)C3C(O)(C(=O)OC)C(OC(C)=O)C5(CC)C=CCN6CCC43C65)C2)C1 (configuration not stated) [vinblastine] | 124 ± 17 |
| Nc1ccn(C2CCC(CO)O2)c(=O)n1 (configuration not stated) [Zalcitabine] | 176 ± 35 |
| CCc1nc(N)nc(N)c1-c1ccc(Cl)cc1 [Pyrimethamine] | 104 ± 1.9 |
| C=C[C@]1(C)C[C@@H](OC(=O)CSC2C[C@H]3CC[C@@H](C2)N3C)[C@]2(C)[C@H](C)CC[C@]3(CCC(=O)[C@H]32)[C@@H](C)[C@@H]1O (some centres not stated) [Retapamulin] | 146 ± 15 |
| Nc1ccc(S(N)(=O)=O)cc1 [Sulfanilamide] | 140 ± 13 |
| CN(C)CCC(c1ccc(Br)cc1)c1ccccn1.O=C(O)C=CC(=O)O (configuration not stated) [Brompheniramine hydrogen maleate] | 113.4 ± 1.1 |
| O=C1CCC(N2C(=O)c3ccccc3C2=O)C(=O)N1 (configuration not stated) [Thalidomide] | 145 ± 15 |
| Cc1cccc(-c2nn3c(c2-c2ccnc4ccc(C(N)=O)cc24)CCC3)n1 | 111 ± 3 |
| O=C(CS(=O)Cc1ccco1)NCC=CCOc1cc(CN2CCCCC2)ccn1 (configuration not stated) [Lafutidine] | 114 ± 2 |
| c1ccc(-c2ccc(C(c3ccccc3)n3ccnc3)cc2)cc1 (configuration not stated) [Bifonazole] | 126 ± 20 |
| Nc1nccs1 [Aminothiazole] | 105 ± 18 |
| NC(=O)N1c2ccccc2C=Cc2ccccc21 [Carbamazepine] | 98.8 ± 4.5 |
| CN(CC=CC#CC(C)(C)C)Cc1cccc2ccccc12 [Terbinafine] | 117 ± 3.4 |
| CCCN1CCCCC1C(=O)Nc1c(C)cccc1C.Cl.O (configuration not stated) [Ropivacaine hydrochloride monohydrate] | 100 ± 9.1 |
| NCCCCC(NC(CCc1ccccc1)C(=O)O)C(=O)N1CCCC1C(=O)O.O.O (configuration not stated) [Lisinopril dihydrate] | 150 ± 8.1 |
| Cn1c(=O)cc(N2CCCC(N)C2)n(Cc2cc(F)ccc2C#N)c1=O (configuration not stated) [Trelagliptin] | 121 ± 13 |
| Nc1ccn(C2CSC(CO)O2)c(=O)n1 (configuration not stated) [Lamivudine] | 84.4 ± 12 |
| Clc1ccc(C(Cn2ccnc2)OCc2csc3c(Cl)cccc23)c(Cl)c1.O=[N+]([O-])O (configuration not stated) [Sertaconazole nitrate] | 123 ± 12 |
| O=C(O)c1cc(-c2ccccc2)nc2ccccc12 [Cinchophen] | 139 ± 28 |

| Compound | cell viability |
| --- | --- |
| CN1CCCC(n2nc(Cc3ccc(Cl)cc3)c3ccccc3c2=O)CC1.Cl (configuration not stated) [Azelastine HCl] | 94.9 ± 6.3 |
| Cc1cc(=O)[nH]c(=S)[nH]1 [Methylthiouracil] | 139 ± 5.5 |
| CC(COc1ccccc1)N(CCCl)Cc1ccccc1.Cl (configuration not stated) [Phenoxybenzamine HCl] | 191 ± 9.4 |
| Cc1cn(C2CC(O)C(CO)O2)c(=O)[nH]c1=O (configuration not stated) [Telbivudine] | 124 ± 24 |
| CCCCCCCCCCCCCCCCO [1-Hexadecanol] | 84.7 ± 8.4 |
| COC(=O)C1=COC(O)C2C(CO)=CCC12 (configuration not stated) [Genipin] | 155 ± 9.6 |
| CCOC(=O)CC(=O)N1CCSC1COc1ccccc1OC (configuration not stated) [Moguisteine] | 131 ± 4.4 |
| CC(Cc1cc2c(c(C(N)=O)c1)N(CCCO)CC2)NCCOc1ccccc1OCC(F)(F)F (configuration not stated) [Silodosin] | 94.2 ± 6.5 |
| COc1ccc(CN(CCN(C)C)c2ccccn2)cc1.O=C(O)/C=C\C(=O)O [Mepyramine maleate] | 111 ± 6 |
| O=C(O)CCNC(=O)c1ccc(/N=N/c2ccc(O)c(C(=O)O)c2)cc1 [Balsalazide] | 110 ± 6.1 |
| COC(=O)CCc1ccc(OCC(O)CNC(C)C)cc1.Cl (configuration not stated) [Esmolol HCl] | 113 ± 2.2 |
| Cc1ncc([N+](=O)[O-])n1CCO [Metronidazole] | 131 ± 4.7 |
| CCCCc1nc(Cl)c(CO)n1Cc1ccc(-c2ccccc2-c2nnn[n-]2)cc1.[K+] [Losartan Potassium (DuP 753)] | 118 ± 2.1 |
| CC(C)(C)C(=O)C(Oc1ccc(Cl)cc1)n1ccnc1 (configuration not stated) [Climbazole] | 120 ± 8.6 |
| Nc1ccc(C(=O)NCC(=O)[O-])cc1.[Na+] [Sodium 4-amiropparaty Hyalrate] | 171 ± 21 |
| Cl.Clc1ccc2nsnc2c1NC1=NCCN1 [Tizanidine HCl] | 117 ± 20 |
| Cc1nnc(C(=O)NC(C)(C)c2nc(C(=O)NCc3ccc(F)cc3)c(O)c(=O)n2C)o1 [Raltegravir (MK-0518)] | 136 ± 7.5 |
| Cc1c(F)cc(C(=O)NC2CC2)cc1-c1ccc(C(=O)NCC(C)(C)C)cn1 [Losmapimod] | 101 ± 6.2 |
| CCCC(C(=O)OCCN(CC)CC)(c1ccccc1)c1ccccc1.Cl [SKF 525A (hydrochloride)] | 119.8 ± 0.2 |
